This note sets out measurements from PubChem BioAssay.

The nature of assay [1]: HepG2 liver cancer cell viability effects, profiling panel, resazurin fluorescence, 24 h, PK04 Diversity Set (AID 1172). The conditions noted are these: higher = more signal. (The colour change of resazurin is a common sign of viable cells or microbes.)
Assay [2] can be described thus: basal S. cerevisiae growth modulation, no modifier, primary screen, OD600, strain BY4716, 24 h, basal condition (AID 1173). The following applies: OD600, 24 h, higher = more signal, called active from +8 up or from −8 down.
Assay [3] can be described thus: MM1S myeloma cell viability, profiling panel, resazurin fluorescence, basal, 24 h, PK04 Diversity Set (AID 1174).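 Note: MM1S multiple myeloma cell line.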 The following applies: higher = more signal, called active from +8 up or from −8 down.
Assay [4] deals with Dihydroorotate dehydrogenase (quinone), mitochondrial (Plasmodium falciparum (isolate 3D7)) (UniProt Q08210). The assay is described as follows: PfDHODH enzyme inhibitors, primary screen, biochemical, C-terminal His tag, absorbance 600 nm (AID 1175).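 Note: recombinant parasite enzyme with a five histidine tag at its C terminus.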 The following applies: DCIP absorbance 600 nm, higher = more signal, called active from +8 up or from −8 down.
Assay [5] is described as follows: P. aeruginosa biofilm formation inhibitors, primary screen, strain PAO1, LB-PBS medium, absorbance 600 nm (AID 1176). The following applies: P. aeruginosa PAO1 growth/biofilm, A600, 12 h; higher = more signal.
Assay [6] can be described thus: S. cerevisiae RM11-1a growth modifiers, primary screen, strain RM11-1a, OD600, basal, 24 h (AID 1177).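 Note: cultures grown under basal conditions with no added stressor.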 The following applies: OD600, 24 h, higher = more signal, called active from +8 up or from −8 down.
A short description of assay [7]: E. coli acrAB mutant growth effects, primary screen, E. coli filamentation inducers, strain DRC39, OD650, 24 h (AID 1178).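 Note: growth measured as culture turbidity by optical density at 650 nm.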 The conditions noted are these: higher = more signal, called active from +8 up or from −8 down.
Assay [8] can be described thus: E. coli acrAB mutant growth effects, primary screen, E. coli filamentation inducers, strain DRC39, OD650, 48 h (AID 1179).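 Note: screen aims at cell division blockers that make cells filament.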 The following applies: E. coli DRC39 delta-acrAB growth, higher = more signal, called active from +8 up or from −8 down.
Assay [9] is described as follows: RPMI8226 myeloma cell viability, profiling panel, resazurin fluorescence, basal, 24 h, PK04 Diversity Set (AID 1180).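 Note: RPMI8826 multiple myeloma cell line at 5000 cells per well.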 The following applies: higher = more signal.
In assay [10] the target is E3 ubiquitin-protein ligase XIAP (Homo sapiens) (UniProt P98170). The assay is described as follows: XIAP binders, primary screen, biophysical, small-molecule microarray, fluorescence 635 nm (AID 1181).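 Note: score merges 667 nm emission and signal to noise over triplicate slides.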 The following applies: small-molecule microarray binding, higher = more signal.
Assay [11] has as its system XIP peptide (Xip251-270) binding. The assay is described as follows: small-molecule binders of XIP peptide, primary screen, biochemical, small-molecule microarray, fluorescence 635/667 nm, 0.1 µg/mL protein (AID 1182). The following applies: fluorescent protein binding, 635 nm, higher = more signal, called active from +8 up or from −8 down.
The next assay deals with XIP peptide (Xip251-270). The assay is described as follows: small-molecule binders of XIP peptide, primary screen, biochemical, small-molecule microarray, fluorescence 635/667 nm, 0.5 µg/mL protein (AID 1183). The following applies: small-molecule microarray binding, fluorescence 635 nm; higher = more signal.
Assay [12] is described as follows: Plasmodium falciparum growth inhibition, primary screen, strain 3D7, DAPI fluorescence, 100 nL (AID 1184).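 Note: parasites grown inside human red blood cells in medium with human serum.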 The following applies: P. falciparum 3D7 growth, 3 d, higher = more signal.
Assay [13] addresses Homeobox protein Hox-A13 (Mus musculus) (UniProt Q62424). The assay is described as follows: inhibitors of HoxA13-DNA binding, primary screen, biochemical, fluorescence polarization, labeled oligonucleotide (AID 1185). The following applies: 15 min, higher = more signal, called active from +8 up or from −8 down.
Assay [14] is described as follows: inhibitors of hydroxyurea-induced Chk1 phosphorylation, primary screen, imaging, HeLa, phospho-Chk1 antibody, percent positive cells (AID 1186). The conditions noted are these: hydroxyurea-induced phospho-Chk1 immunofluorescence imaging, higher = more signal.
Assay [15] is described as follows: inhibitors of hydroxyurea-induced Chk1 phosphorylation, primary screen, imaging, HeLa, phospho-Chk1 nuclear intensity (AID 1187). The conditions noted are these: hydroxyurea-induced phospho-Chk1 immunofluorescence imaging, higher = more signal.

Molecules are shown by their SMILES. The source made the active and inactive calls. Unless noted, the rule behind the calls is not given here.

Chain of E3 ubiquitin-protein ligase XIAP (Homo sapiens) (P98170 whole entry, looked up): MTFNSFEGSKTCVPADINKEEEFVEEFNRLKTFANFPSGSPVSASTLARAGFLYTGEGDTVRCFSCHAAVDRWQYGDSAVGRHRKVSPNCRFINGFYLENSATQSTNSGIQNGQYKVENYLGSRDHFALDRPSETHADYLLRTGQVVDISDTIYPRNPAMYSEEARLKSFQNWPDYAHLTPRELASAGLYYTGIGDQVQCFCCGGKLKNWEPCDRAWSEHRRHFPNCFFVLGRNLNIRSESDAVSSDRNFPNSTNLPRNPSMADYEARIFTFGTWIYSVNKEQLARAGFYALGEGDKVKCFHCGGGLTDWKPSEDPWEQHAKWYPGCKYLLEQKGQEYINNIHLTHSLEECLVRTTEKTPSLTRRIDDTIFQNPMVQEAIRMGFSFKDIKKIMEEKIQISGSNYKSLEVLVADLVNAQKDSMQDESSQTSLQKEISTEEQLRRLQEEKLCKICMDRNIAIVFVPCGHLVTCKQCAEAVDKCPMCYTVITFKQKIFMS
Chain of Homeobox protein Hox-A13 (Mus musculus) (Q62424 whole entry, looked up): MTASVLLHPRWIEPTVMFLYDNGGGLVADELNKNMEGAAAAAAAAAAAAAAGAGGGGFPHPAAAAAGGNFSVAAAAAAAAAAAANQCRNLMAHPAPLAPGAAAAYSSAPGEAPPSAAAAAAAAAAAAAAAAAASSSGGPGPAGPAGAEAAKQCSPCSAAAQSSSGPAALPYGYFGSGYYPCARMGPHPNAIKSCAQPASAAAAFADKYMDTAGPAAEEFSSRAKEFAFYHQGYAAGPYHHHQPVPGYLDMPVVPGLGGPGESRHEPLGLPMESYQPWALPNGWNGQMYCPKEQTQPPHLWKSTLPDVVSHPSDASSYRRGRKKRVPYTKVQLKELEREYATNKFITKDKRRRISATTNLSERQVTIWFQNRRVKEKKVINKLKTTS
Chain of Dihydroorotate dehydrogenase (quinone), mitochondrial (Plasmodium falciparum (isolate 3D7)) (Q08210 whole entry, looked up): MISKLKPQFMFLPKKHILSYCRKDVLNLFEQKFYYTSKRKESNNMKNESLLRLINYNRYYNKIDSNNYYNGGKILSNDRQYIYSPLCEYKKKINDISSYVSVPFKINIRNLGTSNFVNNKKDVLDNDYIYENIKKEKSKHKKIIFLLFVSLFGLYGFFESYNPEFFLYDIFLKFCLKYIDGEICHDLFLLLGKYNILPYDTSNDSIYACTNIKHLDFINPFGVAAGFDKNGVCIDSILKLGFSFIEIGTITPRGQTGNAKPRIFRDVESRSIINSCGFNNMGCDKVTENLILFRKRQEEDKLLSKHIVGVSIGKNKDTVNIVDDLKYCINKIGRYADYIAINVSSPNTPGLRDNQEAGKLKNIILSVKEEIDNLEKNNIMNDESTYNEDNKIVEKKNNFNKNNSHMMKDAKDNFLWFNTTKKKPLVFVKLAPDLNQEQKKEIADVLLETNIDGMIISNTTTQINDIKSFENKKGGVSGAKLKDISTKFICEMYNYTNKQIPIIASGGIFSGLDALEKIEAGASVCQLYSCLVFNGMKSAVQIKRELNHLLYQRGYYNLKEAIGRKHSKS

`COC(=O)[C@@]1(Cc2ccccc2)N=C(c2ccc(OCCCO)cc2)O[C@H]1c1ccccc1CN=[N+]=[N-]`: the z-score is -4.1 in assay [1]; 1.24 (inactive) in [2]; -7.62 (inactive) in assay [3]; 2.45 (inactive) in assay [5]; 2.85 (inactive) in assay [6]; 0.876 (inactive) in [7]. For the same compound, the z-score in assay [8] is 0.93 (inactive); in assay [9], -6.42; in [12], -2.42; in assay [13] it was -1.25 (inactive); in [14], -0.727 (inactive); in [15], -0.906 (inactive). Also, the composite z-score in assay [4] was 0.468 (inactive); in assay [10] it was 0.0549; in assay [11], -0.139 (inactive); with XIP peptide (Xip251-270), 0.85.

For the compound `COc1ccccc1CN1C(=O)c2ccccc2[C@](Cc2ccccc2I)(C(=O)NCC(C)C)[C@@H]1c1ccc(CO)cc1`, the z-score is 0.52 in assay [1]; -0.441 (inactive) in [2]; 0.916 (inactive) in assay [3]; 0.251 (inactive) in assay [5]; -0.337 (inactive) in assay [6]; 1.05 (inactive) in [7]. The z-score in [8] was 1.29 (inactive); in assay [9], 1.11; in assay [12], -0.409; in assay [13] it was -3.82 (inactive); in [14] it was -0.287 (inactive); in assay [15] it was -0.208 (inactive). Also, the composite z-score was 0.133 (inactive) in assay [4], -0.02 in [10], 0.935 (inactive) in assay [11] and 0.932 in the assay on XIP peptide (Xip251-270).

Turning to `CCOC(=O)C1=CC[C@@H](c2ccc(OC)cc2)N(S(=O)(=O)c2ccc(C)cc2)[C@H]1CC`, the z-score is 0.0292 in assay [1]; -1.82 (inactive) in [2]; -0.289 (inactive) in [3]; 0.505 (inactive) in assay [5]; -0.0802 (inactive) in [6]; 0.608 (inactive) in assay [7]. Besides, the z-score in [8] is 1.87 (inactive); in assay [9] it was -0.793; in assay [12], -2.03; in [13] it was -0.507 (inactive); in assay [14] it was -0.819 (inactive); in assay [15], -0.599 (inactive). Moreover, the composite z-score in [4] was -1.04 (inactive); in assay [10], -0.321; in assay [11] it was 0.441 (inactive); with XIP peptide (Xip251-270), 0.463.

Take `CCCCC(O)C1C=CC2C(=O)N(c3ccccc3)C(=O)C2N1Nc1ccccc1` (centres undefined): the z-score is 0.281 in assay [1]; -1.67 (inactive) in assay [2]; -0.125 (inactive) in assay [3]; -0.0625 (inactive) in assay [5]; 0.632 (inactive) in assay [6]; -0.407 (inactive) in assay [7]. Also, the z-score in assay [8] is 0.483 (inactive); in [9], -0.0096; in [12], -0.0871; in [13] it was -4.11 (inactive); in assay [14] it was 0.385 (inactive); in [15] it was 0.283 (inactive). For the same compound, the composite z-score in assay [4] was 0.477 (inactive); in [10], 0.366; in assay [11] it was 0.145 (inactive); with XIP peptide (Xip251-270) it was 0.137.

Consider `[N-]=[N+]=Nc1ccccc1C[C@]1(C(=O)N2CCOCC2)N=C(c2ccc(OCCCO)cc2)O[C@H]1c1ccccc1N=[N+]=[N-]`, for which the z-score is -1.37 in assay [1]; -2.51 (inactive) in assay [2]; -3.41 (inactive) in assay [3]; -0.444 (inactive) in assay [5]; 0.275 (inactive) in [6]; 1.16 (inactive) in [7]. In addition, the z-score in [8] is 2.48 (inactive); in [9], -2.65; in assay [12], -2.32; in assay [13] it was -3.58 (inactive); in assay [14] it was -1.46 (inactive); in [15], -2.06 (inactive). Also, the composite z-score in assay [4] was -0.481 (inactive); in assay [10], 0.446; in [11], 0.986 (inactive); in the assay with XIP peptide (Xip251-270) it was 0.721.

For `CC(C)(C)N1CC=CC23O[C@@H]4C=CCCOC(=O)C4[C@H]2C(=O)N(CCCCCCO)[C@@H]3C1=O` (some centres undefined), the z-score in assay [1] is 0.0735; in [2] it was -0.437 (inactive); in assay [3] it was -0.176 (inactive); in [5] it was -0.456 (inactive); in assay [6], 0.735 (inactive); in [7] it was -0.0435 (inactive). Besides, the z-score in assay [8] is 0.43 (inactive); in [9], 0.382; in assay [12], -0.143; in assay [13], -3.77 (inactive); in assay [14], -0.327 (inactive); in assay [15], 0.222 (inactive). For the same compound, the composite z-score in assay [4] was 0.713 (inactive); in [10] it was 0.189; in assay [11], 1.14 (inactive); in the assay with XIP peptide (Xip251-270) it was 0.202.

`C[C@@H]1NC(=O)C([C@@H](C)OCc2ccccc2)NC(=O)[C@@]23C(=O)N[C@@H](Cc4ccccc4)C2[C@H](C)[C@@]2(C)O[C@H]2C3/C=C/C/C=C\CNC1=O` (some centres undefined): the z-score in assay [1] is -0.847; in assay [2] it was -0.399 (inactive); in assay [3], 0.026 (inactive); in assay [5], 0.625 (inactive); in [6], 0.533 (inactive); in assay [7] it was -0.602 (inactive). The z-score in assay [8] is -0.426 (inactive); in assay [9], -0.104; in assay [12] it was 0.0074; in [13] it was -7.4 (inactive); in assay [14] it was -0.0202 (inactive); in [15] it was -0.0344 (inactive). For the same compound, the composite z-score in assay [4] is -0.0288 (inactive); in assay [10], -0.291; in assay [11], -0.501 (inactive); in the assay on XIP peptide (Xip251-270) it was -0.458.

On to `O=C1O[C@@H](c2ccccc2)[C@@H](c2ccccc2)N2[C@@H](c3ccc(OCCO)cc3)[C@]3(C(=O)Nc4ccc(C#CC5(O)CCCCCC5)cc43)[C@@H](C(=O)Nc3nc4ccccc4s3)[C@H]12`, for which the z-score is -0.369 in assay [1]; 1.28 (inactive) in assay [2]; -0.0769 (inactive) in assay [3]; 2.29 (inactive) in [5]; 2.45 (inactive) in [6]; -0.27 (inactive) in assay [7]. For the same compound, the z-score was 0.261 (inactive) in assay [8]; 0.519 in assay [9]; -1.59 in [12]; 1.03 (inactive) in assay [13]; 0.234 (inactive) in assay [14]; 0.42 (inactive) in assay [15]. Besides, the composite z-score in assay [4] is -0.263 (inactive); in [10], 0.147; in [11] it was 0.813 (inactive); in the assay on XIP peptide (Xip251-270) it was 0.667.

On to `CN(C)c1ccc(C(O)C2C=CC3C(=O)N(Cc4ccccc4)C(=O)C3N2n2cnnc2)cc1` (centres undefined), for which the z-score in assay [1] was -0.659; in assay [2], -0.116 (inactive); in [3] it was -0.253 (inactive); in assay [5] it was 1.77 (inactive); in assay [6], -0.794 (inactive); in assay [7], 0.0571 (inactive). For the same compound, the z-score in assay [8] was 0.694 (inactive); in [9], -0.268; in assay [12], 0.736; in [13] it was -0.863 (inactive); in assay [14], -1.39 (inactive); in assay [15], -1.58 (inactive). Also, the composite z-score is -0.536 (inactive) in assay [4], 0.0968 in assay [10], 3 (inactive) in assay [11] and -0.23 with XIP peptide (Xip251-270).
